Laboratory results published in PubChem BioAssay.
For some assays here: Potency and affinity values are given separately. Calls of active or inactive are those of the source. Unless noted, the rule behind the calls is not given here.

Experiments:
[1] = antimalarial activity against Dd2 strain (AID 2302;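 active = growth inhibition above 50% at the single 2 µM test dose, taken to imply half-maximal potency below 2 µM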;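 note: 0% = DMSO untreated growth and 100% = chloroquine plus artemisinin killed control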); conditions: P. falciparum Dd2 in RBCs, LDH growth readout, 72 h; at 2 µM; active compounds read high
[2] = HepG2 cytotoxicity, primary screen, cytotoxicity control for P. falciparum antimalarial project, cell-based, ATP luminescence (AID 2303;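 active = inhibition above 50%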;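 note: 0% = DMSO wells and 100% = digitonin-killed cells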); conditions: HepG2 viability, 24-48 h, at 10 µM, active compounds read high
[3] = target: L-lactate dehydrogenase (Plasmodium falciparum (isolate CDC / Honduras)) (UniProt Q27743); experiment: PfLDH activity inhibition – cell lysate, 3D7 strain, counter-screen for P. falciparum growth inhibition project (AID 2304);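 note: 0% = vehicle and 100% = reference inhibitor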; conditions: P. falciparum 3D7 crude extract, LDH APAD/NBT absorbance; at 2 µM; active compounds read high
[4] = inhibition of 3D7 malaria parasite growth – strain 3D7 (AID 2306);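 note: 0% = DMSO wells and 100% = chloroquine plus artemisinin control wells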; conditions: P. falciparum 3D7 erythrocytic growth, LDH absorbance, 72 h; at 2 µM; active compounds read high
[5] = target: Calcium-dependent protein kinase 1 (Plasmodium falciparum (isolate 3D7)) (UniProt P62344); experiment: PfCDPK1 kinase inhibitors, biochemical, TCAMS library (AID 1159585; cut-off not given, nearly all actives have IC50 up to about 0.98 µM;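 note: inhibitors leave more ATP so luminescence rises with inhibition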); conditions: recombinant PfCDPK1, Kinase-Glo ATP depletion luminescence
[6] = target: Plasmodium falciparum protein kinase 6 (PK6, PF3D7_1337100) (UniProt Q8IDW1); experiment: PfPK6 kinase inhibitors, biochemical, TCAMS library (AID 1159586); conditions: recombinant PfPK6, Kinase-Glo ATP depletion luminescence
[7] = target: Protein kinase 7 (PK7), Plasmodium falciparum 3D7 (PF3D7_0213400) (UniProt Q7YTF7); experiment: inhibition of Plasmodium PK7 catalytic activity – biochemical, TCAMS antimalarial set, Kinase-Glo luminescence (AID 1159587); conditions: recombinant PfPK7, Kinase-Glo ATP depletion luminescence
[8] = target: Calcium-dependent protein kinase 4 (Plasmodium falciparum (isolate 3D7)) (UniProt Q8IBS5); experiment: PfCDPK4 kinase inhibitors, biochemical, TCAMS library (AID 1159588; cut-off not given, nearly all actives have IC50 up to about 0.91 µM); conditions: recombinant PfCDPK4, Kinase-Glo ATP depletion luminescence
Calcium-dependent protein kinase 4 (Plasmodium falciparum (isolate 3D7)), sequence (Q8IBS5 whole entry, looked up): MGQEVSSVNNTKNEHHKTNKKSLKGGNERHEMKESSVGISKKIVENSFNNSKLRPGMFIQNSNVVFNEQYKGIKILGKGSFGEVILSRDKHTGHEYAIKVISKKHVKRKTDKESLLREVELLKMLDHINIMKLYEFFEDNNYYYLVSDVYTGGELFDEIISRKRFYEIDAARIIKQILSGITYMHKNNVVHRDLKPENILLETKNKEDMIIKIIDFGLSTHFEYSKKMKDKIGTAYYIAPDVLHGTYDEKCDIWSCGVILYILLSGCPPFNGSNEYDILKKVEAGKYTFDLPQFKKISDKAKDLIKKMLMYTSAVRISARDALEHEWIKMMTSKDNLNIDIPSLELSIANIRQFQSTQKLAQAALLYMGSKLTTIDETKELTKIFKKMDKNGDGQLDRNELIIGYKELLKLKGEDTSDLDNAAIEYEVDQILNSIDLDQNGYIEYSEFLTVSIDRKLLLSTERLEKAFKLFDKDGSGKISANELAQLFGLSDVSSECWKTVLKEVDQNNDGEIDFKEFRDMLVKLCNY

Plasmodium falciparum protein kinase 6 (PK6, PF3D7_1337100), sequence (Q8IDW1 1-305): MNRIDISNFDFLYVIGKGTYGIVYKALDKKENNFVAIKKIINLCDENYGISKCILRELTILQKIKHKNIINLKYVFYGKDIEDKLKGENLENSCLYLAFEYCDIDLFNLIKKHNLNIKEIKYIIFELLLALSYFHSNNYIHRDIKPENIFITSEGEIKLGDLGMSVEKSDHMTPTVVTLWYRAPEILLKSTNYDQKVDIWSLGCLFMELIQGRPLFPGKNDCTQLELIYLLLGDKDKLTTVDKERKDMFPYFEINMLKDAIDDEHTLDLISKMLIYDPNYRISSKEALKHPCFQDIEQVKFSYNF
Calcium-dependent protein kinase 1 (Plasmodium falciparum (isolate 3D7)), sequence (P62344 whole entry, looked up): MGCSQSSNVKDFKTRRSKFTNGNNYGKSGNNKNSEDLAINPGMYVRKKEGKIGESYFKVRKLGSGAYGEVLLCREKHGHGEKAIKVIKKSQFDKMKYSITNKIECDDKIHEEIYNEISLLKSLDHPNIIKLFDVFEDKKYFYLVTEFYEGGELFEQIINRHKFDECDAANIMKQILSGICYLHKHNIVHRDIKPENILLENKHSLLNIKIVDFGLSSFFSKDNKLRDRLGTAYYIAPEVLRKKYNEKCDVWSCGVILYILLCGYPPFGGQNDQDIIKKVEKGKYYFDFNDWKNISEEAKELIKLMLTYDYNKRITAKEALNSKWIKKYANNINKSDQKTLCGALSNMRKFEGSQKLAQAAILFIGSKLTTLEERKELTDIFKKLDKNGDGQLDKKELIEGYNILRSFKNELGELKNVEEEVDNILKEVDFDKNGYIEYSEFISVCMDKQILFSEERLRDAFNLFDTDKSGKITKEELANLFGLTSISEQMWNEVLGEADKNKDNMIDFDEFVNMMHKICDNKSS
Protein kinase 7 (PK7), Plasmodium falciparum 3D7 (PF3D7_0213400), sequence (Q7YTF7 1-343): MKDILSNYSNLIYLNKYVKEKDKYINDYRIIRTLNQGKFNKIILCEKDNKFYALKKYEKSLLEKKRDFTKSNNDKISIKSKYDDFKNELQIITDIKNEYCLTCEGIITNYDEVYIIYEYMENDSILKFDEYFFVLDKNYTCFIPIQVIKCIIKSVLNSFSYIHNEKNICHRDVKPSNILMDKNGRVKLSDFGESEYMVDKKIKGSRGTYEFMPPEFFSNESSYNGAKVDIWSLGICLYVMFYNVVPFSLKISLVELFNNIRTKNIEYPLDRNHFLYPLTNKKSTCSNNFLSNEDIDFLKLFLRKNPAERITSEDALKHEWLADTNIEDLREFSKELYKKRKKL
L-lactate dehydrogenase (Plasmodium falciparum (isolate CDC / Honduras)), sequence (Q27743 whole entry, looked up): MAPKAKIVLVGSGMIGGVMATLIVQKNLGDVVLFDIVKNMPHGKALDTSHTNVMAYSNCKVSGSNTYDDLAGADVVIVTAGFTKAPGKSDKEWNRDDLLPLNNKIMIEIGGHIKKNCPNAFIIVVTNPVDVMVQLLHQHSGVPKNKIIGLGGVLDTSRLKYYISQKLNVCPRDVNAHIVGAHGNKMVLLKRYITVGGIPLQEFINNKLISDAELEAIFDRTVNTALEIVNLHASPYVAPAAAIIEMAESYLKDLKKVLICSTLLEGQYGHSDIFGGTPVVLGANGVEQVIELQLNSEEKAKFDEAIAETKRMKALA

Cc1cccc2[nH]c(-c3ccc(-c4cccc(CN5CCCC(N)C5)c4)s3)nc12 (stereo not given)
inactive: inhibition [2] 17% | inhibition [3] 4% | outcome [5] | outcome [6] | outcome [7] | outcome [8]
active: growth inhibition [1] 94% | growth inhibition [4] 100%

CC(C)C[C@H](NC(=O)c1ccc(OCCN2CCOCC2)cc1)C(=O)N[C@H](/C=N/N1CCNC1=O)CCc1ccccc1
active: growth inhibition [1] 94% | growth inhibition [4] 89%
inactive: inhibition [2] 1% | inhibition [3] 4% | outcome [5] | outcome [6] | outcome [7] | outcome [8]

O=C(Nc1ccc2c(c1)CCN(C1CCC1)CC2)c1cn(-c2ccccc2)nc1-c1ccccc1
active: growth inhibition [4] 103%
inactive: growth inhibition [1] 10% | inhibition [2] 38% | inhibition [3] 3% | outcome [5] | outcome [6] | outcome [7] | outcome [8]

C=CCn1c(Sc2ccc(C#N)c([N+](=O)[O-])c2)nnc1-c1ccc(Cl)cc1
inactive: inhibition [2] 13% | inhibition [3] 3% | outcome [5] | outcome [6] | outcome [7] | outcome [8]
active: growth inhibition [1] 85% | growth inhibition [4] 97%

CCCCSc1nc2c(c(=O)n1Cc1ccco1)C1(CCCCC1)Cc1ccccc1-2
inactive: inhibition [2] 13% | inhibition [3] 2% | outcome [5] | outcome [6] | outcome [7] | outcome [8]
active: growth inhibition [1] 78% | growth inhibition [4] 96%

Cc1cccc(C)c1CNc1ccnc2ccccc12
inactive: growth inhibition [1] 10% | inhibition [3] -1% | outcome [5] | outcome [6] | outcome [7] | outcome [8]
active: inhibition [2] 59% | growth inhibition [4] 92%

O=C(NCCCN1CCCC1=O)c1cnc(N2CCC(Oc3ccccc3)CC2)c(Cl)c1
active: growth inhibition [1] 93% | growth inhibition [4] 97%
inactive: inhibition [2] 7% | inhibition [3] -2% | outcome [5] | outcome [6] | outcome [7] | outcome [8]

O=C(NCc1cccc(C(F)(F)F)c1)c1ccc(CNC(=O)c2ccc(O)c(-c3ccc(Cl)c(Cl)c3)c2)cc1
active: growth inhibition [4] 92%
inactive: growth inhibition [1] 15% | inhibition [2] 7% | inhibition [3] 2% | outcome [5] | outcome [6] | outcome [7] | outcome [8]

CC(C)CCCC(C)(C)NC[C@@H](O)[C@H](Cc1ccccc1)NC(=O)c1cc(NC(C)C)cc(N2CCCCS2(=O)=O)c1
active: growth inhibition [1] 98% | growth inhibition [4] 98%
inactive: inhibition [2] 2% | inhibition [3] -1% | outcome [5] | outcome [6] | outcome [7] | outcome [8]

Cc1c(NC(=O)COc2ccc(Cl)cc2C(=O)c2cc(F)cc(C(F)(F)F)c2)ccc2ncsc12
active: growth inhibition [4] 86%
inactive: growth inhibition [1] 18% | inhibition [2] -2% | inhibition [3] -2% | outcome [5] | outcome [6] | outcome [7] | outcome [8]

O=C1CCCN1CCCNCc1cccc(-c2cccc(-c3nc4ccc(F)cc4[nH]3)c2)c1
inactive: inhibition [2] 6% | inhibition [3] -3% | outcome [5] | outcome [6] | outcome [7] | outcome [8]
active: growth inhibition [1] 69% | growth inhibition [4] 100%

O=C(NCCc1ccc(F)cc1)c1ccc(N2CCN(c3ccncc3)CC2)nc1
inactive: growth inhibition [1] 3% | inhibition [2] 1% | inhibition [3] -4% | outcome [5] | outcome [6] | outcome [7] | outcome [8]
active: growth inhibition [4] 88%

CCOC(=O)c1ccc(NC(=O)NC2CCN(CCCCCNC(=O)/C=C/c3ccc(Cl)c(Cl)c3)C2)cc1 (stereo not given)
inactive: growth inhibition [1] 0% | inhibition [2] 23% | inhibition [3] -3% | outcome [5] | outcome [6] | outcome [7] | outcome [8]
active: growth inhibition [4] 98%

CC1(C)N=C(N)N=C(N)N1OCc1cccc(C#N)c1
active: inhibition [2] 57% | growth inhibition [4] 94%
inactive: growth inhibition [1] 2% | inhibition [3] 5% | outcome [5] | outcome [6] | outcome [7] | outcome [8]

O=C(Nc1ccc(Cl)cc1)c1ccc(CN2CCCN(Cc3cccc(F)c3)CC2)cc1
inactive: growth inhibition [1] 8% | inhibition [3] 6% | outcome [5] | outcome [6] | outcome [7] | outcome [8]
active: inhibition [2] 59% | growth inhibition [4] 91%

COc1ccc(Nc2cc(C)nc(NCc3ccc4c(c3)OCO4)n2)cc1
active: growth inhibition [1] 78% | growth inhibition [4] 99%
inactive: inhibition [2] 26% | inhibition [3] -2% | outcome [5] | outcome [6] | outcome [7] | outcome [8]

Nc1nc(N)c2c(ccc3c2ccn3Cc2ccc(F)cc2)n1
inactive: inhibition [3] 1% | outcome [5] | outcome [6] | outcome [7] | outcome [8]
active: growth inhibition [1] 96% | inhibition [2] 66% | growth inhibition [4] 97%

COc1cc(OC)cc(C(=O)Nc2ccc(Nc3nc(C)cc(N(C)C)n3)cc2)c1
active: growth inhibition [1] 90% | growth inhibition [4] 100%
inactive: inhibition [2] 11% | inhibition [3] 1% | outcome [5] | outcome [6] | outcome [7] | outcome [8]

O=S(=O)(NCCN1CCCC1)c1ccc(-c2ccc(CN3Cc4ccccc4C3)cc2)s1
inactive: growth inhibition [1] 18% | inhibition [2] 19% | inhibition [3] 5% | outcome [5] | outcome [6] | outcome [7] | outcome [8]
active: growth inhibition [4] 89%

COc1ccc(Cl)cc1N1CCN(CCCNC(=O)c2ccc(-c3nc4cc(Cl)c(F)cc4[nH]3)s2)CC1
inactive: inhibition [2] 12% | inhibition [3] 4% | outcome [5] | outcome [6] | outcome [7] | outcome [8]
active: growth inhibition [1] 98% | growth inhibition [4] 101%

CCc1cn(CCc2ccccc2)c2ccc(C(=O)N[C@@H](Cc3ccccc3)[C@H](O)CNC(C)(C)CCCC(C)C)cc12
inactive: inhibition [3] 5% | outcome [5] | outcome [6] | outcome [7] | outcome [8]
active: growth inhibition [1] 99% | inhibition [2] 66% | growth inhibition [4] 98%

CN(CCN(C)C(=O)NCc1ccccc1)C(=O)NCc1ccccc1
active: growth inhibition [4] 101%
inactive: growth inhibition [1] 0% | inhibition [2] 2% | inhibition [3] 1% | outcome [5] | outcome [6] | outcome [7] | outcome [8]

COc1ccc2nccc(NN=Cc3ccccc3F)c2c1
inactive: inhibition [2] 23% | inhibition [3] -2% | outcome [5] | outcome [6] | outcome [7] | outcome [8]
active: growth inhibition [1] 98% | growth inhibition [4] 103%

CCCC(=O)c1cnc2c(I)cccc2c1Nc1ccccc1C
active: growth inhibition [4] 90%
inactive: growth inhibition [1] 26% | inhibition [2] 7% | inhibition [3] 4% | outcome [5] | outcome [6] | outcome [7] | outcome [8]

CC(C)C(NC(=O)Cc1cccc2ccccc12)C(=O)Nc1cccc(C#N)c1 (stereo not given)
active: growth inhibition [1] 91% | growth inhibition [4] 92%
inactive: inhibition [2] -3% | inhibition [3] 0% | outcome [5] | outcome [6] | outcome [7] | outcome [8]

CCNC(=O)Nc1ccc(-c2ccc(-c3nc4c(C)cccc4[nH]3)s2)cc1
active: growth inhibition [4] 96%
inactive: growth inhibition [1] 13% | inhibition [2] 18% | inhibition [3] -2% | outcome [5] | outcome [6] | outcome [7] | outcome [8]

CCOc1cccc(C2c3c(oc4ccccc4c3=O)C(=O)N2CCN(CC)CC)c1 (stereo not given)
inactive: inhibition [2] 5% | inhibition [3] -2% | outcome [5] | outcome [6] | outcome [7] | outcome [8]
active: growth inhibition [1] 66% | growth inhibition [4] 100%

Cc1cc(N(C)C)nc(Nc2ccc(NC(=O)c3ccccc3C)cc2)n1
inactive: growth inhibition [1] 16% | inhibition [2] -5% | inhibition [3] -2% | outcome [5] | outcome [6] | outcome [7] | outcome [8]
active: growth inhibition [4] 93%

O=C(CCCCCNC(=O)c1ccc(O)c(-c2ccc(Cl)c(Cl)c2)c1)NCCN1CCCC1
inactive: growth inhibition [1] 2% | inhibition [2] -6% | inhibition [3] -2% | outcome [5] | outcome [6] | outcome [7] | outcome [8]
active: growth inhibition [4] 90%

COc1cc(C)nc2ccc(NC(=O)COCC(=O)Nc3ccc4nc(C)cc(OC)c4c3)cc12
inactive: growth inhibition [1] 41% | inhibition [3] 7% | outcome [5] | outcome [6] | outcome [7] | outcome [8]
active: inhibition [2] 67% | growth inhibition [4] 100%

CCCc1cnc2nc(N)nc(N)c2c1C
inactive: growth inhibition [1] 3% | inhibition [3] -3% | outcome [5] | outcome [6] | outcome [7] | outcome [8]
active: inhibition [2] 68% | growth inhibition [4] 93%

Cc1ccc(Nc2nc(NN=Cc3cc4c(cc3Br)OCO4)nc(Nc3ccc([N+](=O)[O-])cc3)n2)cc1C
inactive: inhibition [2] 23% | inhibition [3] -2% | outcome [5] | outcome [6] | outcome [7] | outcome [8]
active: growth inhibition [1] 89% | growth inhibition [4] 100%

COc1cc2ncnc(Nc3ccc4nc(-c5ccccc5)[nH]c4c3)c2cc1OC
inactive: growth inhibition [1] 32% | inhibition [2] 15% | inhibition [3] -5% | outcome [5] | outcome [6] | outcome [7] | outcome [8]
active: growth inhibition [4] 92%

COc1ccc(C(C(=O)NC2CCN(C[C@H](O)c3ccnc4ccc(OC)cc34)CC2)N2CCN(c3ccc(F)cc3)CC2)cc1 (stereo not given in full)
active: growth inhibition [1] 86% | growth inhibition [4] 97%
inactive: inhibition [2] 16% | inhibition [3] -6% | outcome [5] | outcome [6] | outcome [7] | outcome [8]

COc1ccc(Cl)cc1N1CCN(CCCNC(=O)c2ccc(-c3nc4cc(Cl)c(F)cc4[nH]3)c(F)c2)CC1
inactive: inhibition [2] 21% | inhibition [3] 5% | outcome [5] | outcome [6] | outcome [7] | outcome [8]
active: growth inhibition [1] 91% | growth inhibition [4] 101%

COc1cccc2c1CCN(CCN1CCC(NC(=O)c3ccc(-c4cccc(Cl)c4Cl)cc3)CC1)C2
inactive: growth inhibition [1] 38% | inhibition [2] 47% | inhibition [3] -1% | outcome [5] | outcome [6] | outcome [7] | outcome [8]
active: growth inhibition [4] 100%

O=C(/C=C/c1ccc(Cl)c(Cl)c1)NCCCCN1CCCN(C(=O)Nc2ccc(C(F)(F)F)cc2)CC1
active: growth inhibition [4] 94%
inactive: growth inhibition [1] -1% | inhibition [2] 35% | inhibition [3] 5% | outcome [5] | outcome [6] | outcome [7] | outcome [8]

O=C(NC1CCN(Cc2ccccc2)CC1)c1cc(C(=O)NC2CCN(Cc3ccccc3)CC2)cc(C(=O)NC2CCN(Cc3ccccc3)CC2)c1
inactive: inhibition [2] 13% | inhibition [3] 1% | outcome [5] | outcome [6] | outcome [7] | outcome [8]
active: growth inhibition [1] 100% | growth inhibition [4] 100%

Cc1ccc(C)c(Cn2ccc3nc(Cl)nc(Cl)c32)c1
inactive: inhibition [2] -10% | inhibition [3] -2% | outcome [5] | outcome [6] | outcome [7] | outcome [8]
active: growth inhibition [1] 68% | growth inhibition [4] 95%

CCC1(CC)N=C(N)N=C(N)N1OCc1ccc(Cl)c(Cl)c1
active: growth inhibition [4] 94%
inactive: growth inhibition [1] 49% | inhibition [2] 49% | inhibition [3] -1% | outcome [5] | outcome [6] | outcome [7] | outcome [8]
